Data as given in PubChem BioAssay (NCATS).
Results filed as inconclusive are left out. The source made the active and inactive calls. Calls come from the whole dose curve; as a rule, active = well fitted curve in the direction sought with a large enough effect; inconclusive = small, poorly fitted or top-dose-only effect, or another doubt; inactive = no such curve, though single readings can be large; an effect the other way counts as inactive or inconclusive. Where a SMILES comes first, the peptide text is derived from it. [ ]: non-standard residue; d: D form.

What was measured:
[1] = tested on: KB-3-1; assay: Cytotoxic Profiling of Annotated Libraries Using Quantitative High-Throughput Screening (AID 1296008); conditions: Five cell lines viability, CellTiter-Glo ATP luminescence, 48-72 h; max response: active compounds read low; note: nearly all actives have a fitted effect of over 60% in size; for max response: % is set by controls: 0 for no effect and ±100 for the full control effect
Outline: (§1)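 Compounds were pin-transferred onto cells and incubated 48 or 72 hr at 37 degree Celsius, 95% humidity. CellTiter-Glo was added, plates sat 10 min at room temperature, then ATP-coupled luminescence was imaged as the viability read-out.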

[2] = tested on: NIH3T3; assay: as above; conditions: Five cell lines viability, CellTiter-Glo ATP luminescence, 48-72 h; max response: active compounds read low
Outline: as §1

[3] = tested on: HEK293T; assay: qHTS assay to identify novel small-molecules to repurpose for Merkel cell carcinoma treatment (AID 1296009); conditions: MCC and control cell lines, CellTiter-Glo viability, 72 h; series mostly up to 44.8 µM; note: nearly all actives have a fitted effect of over 60% in size
Outline: (§2)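 Viability readout: ATP luminescence (CellTiter-Glo) after 72 hr drug exposure at 37 degree celsius. Dose-response format was 8 points for NPC and 11 points for MIPE; data normalized to in-plate controls.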

[4] = tested on: NIH3T3; assay: as above; conditions: MCC and control cell lines, CellTiter-Glo viability, 72 h; at 44.8 µM (top of the series) unless noted
Outline: as §2

[5] = tested on: C33A; assay: Primary qHTS to identify gynecologic anti-cancer compounds using libraries of approved drugs and bioactive compounds (AID 1345084); conditions: Gynecologic cancer cell panel viability, ATPlite luminescence, 48 h; series mostly up to 57.5 µM; note: % is set by controls: 0 for no effect and ±100 for the full control effect; nearly all actives have a fitted effect of over 55% in size
Outline: (§3)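 Cells, 1,000 per well, plated 16 h, then exposed 48 h at 37 C to compounds. Viability by ATPlite luminescence after 15 min at room temperature.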

[6] = tested on: CAOV3; assay: as above; conditions: Gynecologic cancer cell panel viability, ATPlite luminescence, 48 h; series mostly up to 57.5 µM
Outline: as §3

[7] = tested on: CASKI; assay: as above; conditions: Gynecologic cancer cell panel viability, ATPlite luminescence, 48 h; series mostly up to 57.5 µM
Outline: as §3

[8] = tested on: Es-2; assay: as above; conditions: Gynecologic cancer cell panel viability, ATPlite luminescence, 48 h; series mostly up to 57.5 µM
Outline: as §3

[9] = tested on: HeLa; assay: as above; conditions: Gynecologic cancer cell panel viability, ATPlite luminescence, 48 h; series mostly up to 57.5 µM
Outline: as §3

[10] = tested on: Hek293T; assay: as above; conditions: Gynecologic cancer cell panel viability, ATPlite luminescence, 48 h, control line for the selectivity index; series mostly up to 57.5 µM
Outline: as §3

[11] = tested on: JEG-3; assay: as above; conditions: Gynecologic cancer cell panel viability, ATPlite luminescence, 48 h; series mostly up to 57.5 µM
Outline: as §3

[12] = tested on: OV90; assay: as above; conditions: Gynecologic cancer cell panel viability, ATPlite luminescence, 48 h; series mostly up to 57.5 µM
Outline: as §3

[13] = tested on: PA-1; assay: as above; conditions: Gynecologic cancer cell panel viability, ATPlite luminescence, 48 h; series mostly up to 57.5 µM
Outline: as §3

CC1CCC2C(C(=O)O)=CC3CC(C)(C)CC132 (stereo not given)
inactive: max response [1] 3% | outcome [2] | Potency [3] | outcome [4] | Potency [5] | Potency [6] | Potency [7] | Potency [8] | Potency [9] | Potency [10] | Potency [11] | Potency [12] | Potency [13]

CC(=O)N[C@H](Cc1ccc(O)cc1)C(=O)N[C@H](CCCN=C(N)N)C(=O)N[C@H](Cc1ccccc1)C(N)=O (Ac-[dY]-[dR]-[dF]-NH2)
inactive: outcome [1] | outcome [2] | Potency [3] | outcome [4] | Potency [5] | Potency [6] | Potency [7] | Potency [8] | Potency [9] | Potency [10] | Potency [11] | Potency [12] | Potency [13]

COc1cc(/C=C/C(=O)OC2CC3CCC2(C)C3(C)C)ccc1O (stereo not given)
inactive: max response [1] 9.6% | outcome [2] | Potency [3] | outcome [4] | Potency [5] | Potency [6] | Potency [7] | Potency [8] | Potency [9] | Potency [10] | Potency [11] | Potency [12] | Potency [13]

CC(=O)OC[C@]1(O)[C@H]2[C@H](OC(=O)CC(C)C)OC=C(CO[C@@H]3O[C@H](CO)[C@@H](O)[C@H](O)[C@H]3O)[C@H]2C[C@@H]1O
inactive: outcome [1] | outcome [2] | Potency [3] | outcome [4] inactive [at 17.4 µM] | Potency [5] | Potency [6] | Potency [7] | Potency [8] | Potency [9] | Potency [10] | Potency [11] | Potency [12] | Potency [13]

CC1CCC23COC(=O)C2=CC(O)CC3C1(C)CCC1=CC(=O)OC1O (stereo not given)
inactive: outcome [1] | outcome [2] | Potency [3] | outcome [4] | Potency [5] | Potency [6] | Potency [7] | Potency [8] | Potency [9] | Potency [10] | Potency [11] | Potency [12] | Potency [13]

C[C@@H]1CC[C@]2(C(=O)O)CC[C@]3(C(=O)O)C(=CCC4[C@@]5(C)CC[C@H](O[C@@H]6O[C@@H](C)[C@H](O[C@@H]7O[C@H](CO)[C@@H](O)[C@H](O)[C@H]7O)[C@@H](O)[C@H]6O)C(C)(C)C5CC[C@]43C)C2[C@H]1C (stereo not given in full)
inactive: outcome [1] | outcome [2] | Potency [3] | outcome [4] inactive [at 17.4 µM] | Potency [5] | Potency [6] | Potency [7] | Potency [8] | Potency [9] | Potency [10] | Potency [11] | Potency [12] | Potency [13]

CC1CCCC2OC2C(=O)c2c(O)cc(O)cc2CC(=O)O1 (stereo not given)
inactive: max response [1] 3.41% | outcome [2] | Potency [3] | outcome [4] | Potency [5] | Potency [6] | Potency [7] | Potency [8] | Potency [9] | Potency [10] | Potency [11] | Potency [12] | Potency [13]

CCCn1cnc2c(NCc3ccccc3)nc(N[C@H](CC)CO)nc21
inactive: outcome [1] | outcome [2] | Potency [3] | outcome [4] | Potency [5] | Potency [6] | Potency [7] | Potency [8] | Potency [9] | Potency [10] | Potency [11] | Potency [12] | Potency [13]

CC(=O)OC1C(O)CC(O[C@@H]2O[C@H](CO)[C@@H](O)[C@H](O)[C@H]2O)C2CCC3C(=O)OC(c4ccoc4)CC3(C)C21 (stereo not given in full)
inactive: max response [1] 0.494% | outcome [2] | Potency [3] | outcome [4] inactive [at 17.4 µM] | Potency [5] | Potency [6] | Potency [7] | Potency [8] | Potency [9] | Potency [10] | Potency [11] | Potency [12] | Potency [13]

CC[C@H](/C=C/[C@@H](C)[C@H]1CC[C@H]2[C@@H]3CC=C4C[C@@H](O)CC[C@]4(C)[C@H]3CC[C@]12C)C(C)C
inactive: outcome [1] | outcome [2] | outcome [3] inactive [at 4.96 µM] | outcome [4] inactive [at 4.96 µM] | activity change, negative = cytotoxicity [5] 8.42% [at 6.55 µM] | activity change, negative = cytotoxicity [6] 7.88% [at 6.55 µM] | activity change, negative = cytotoxicity [7] 17.1% [at 6.55 µM] | activity change, negative = cytotoxicity [8] 0.911% [at 6.55 µM] | activity change, negative = cytotoxicity [9] -1.7% [at 6.55 µM] | activity change, negative = cytotoxicity [10] 4.66% [at 6.55 µM] | activity change, negative = cytotoxicity [11] 3.22% [at 6.55 µM] | activity change, negative = cytotoxicity [12] 2.68% [at 6.55 µM] | activity change, negative = cytotoxicity [13] 2.16% [at 6.55 µM]

CN1C(=O)c2ccccc2-n2c(nc3ccccc3c2=O)[C@@]12O[C@H]2c1ccccc1
inactive: outcome [1] | outcome [2] | Potency [3] | outcome [4] | Potency [5] | Potency [6] | Potency [7] | Potency [8] | Potency [9] | Potency [10] | Potency [11] | Potency [12] | Potency [13]

C=C(C)C1CC2(CO)C(=CC1=O)CCC(O)C2C (stereo not given)
inactive: max response [1] 4.67% | outcome [2] | Potency [3] | outcome [4] | Potency [5] | Potency [6] | Potency [7] | Potency [8] | Potency [9] | Potency [10] | Potency [11] | Potency [12] | Potency [13]

COc1cc(CC(COC2OC(CO)C(O)C(O)C2O)c2cc(/C=C/CO)cc(OC)c2O)ccc1O (stereo not given)
inactive: max response [1] 1.74% | outcome [2] | Potency [3] | outcome [4] inactive [at 17.4 µM] | Potency [5] | Potency [6] | Potency [7] | Potency [8] | Potency [9] | Potency [10] | Potency [11] | Potency [12] | Potency [13]

CC1(C)C(=O)C(C)(C)c2cc(C(=O)Nc3ccc(C(=O)O)cc3)ccc21
inactive: outcome [1] | outcome [2] | Potency [3] | outcome [4] | Potency [5] | Potency [7] | Potency [8] | Potency [9] | Potency [10] | Potency [11] | Potency [12] | Potency [13]

COc1ccc2c(c1)O[C@H](O[C@@H]1O[C@H](CO)[C@@H](O)[C@H](O)[C@H]1O)C(=O)N2
inactive: outcome [1] | outcome [2] | Potency [3] | outcome [4] | Potency [5] | Potency [6] | Potency [7] | Potency [8] | Potency [9] | Potency [10] | Potency [11] | Potency [12] | Potency [13]

O=c1ccn([C@@H]2O[C@H](CO)[C@@H](O)[C@H]2O)c(=O)[nH]1
inactive: max response [1] 0.253% | outcome [2] | Potency [3] | outcome [4] | Potency [5] | Potency [6] | Potency [7] | Potency [8] | Potency [9] | Potency [10] | Potency [11] | Potency [12] | Potency [13]

N#CC1C(=O)Nc2scc(-c3ccc(-c4ccccc4O)cc3)c2C1=O (stereo not given)
inactive: outcome [1] | outcome [2] | Potency [3] | outcome [4] | Potency [5] | Potency [6] | Potency [7] | Potency [8] | Potency [9] | Potency [10] | Potency [11] | Potency [12] | Potency [13]

COCC(=O)N1CCc2cc(-c3csc(NC(=O)c4cc(OC)cc(OC)c4)n3)ccc21
inactive: outcome [1] | outcome [2] | Potency [3] | outcome [4] | Potency [5] | Potency [6] | Potency [7] | Potency [8] | Potency [9] | Potency [10] | Potency [11] | Potency [12] | Potency [13]

C=CCc1ccc(O[C@@H]2O[C@H](CO[C@@H]3O[C@H](CO)[C@@H](O)[C@H](O)[C@H]3O)[C@@H](O)[C@H](O)[C@H]2O)c(O)c1
inactive: max response [1] -2.46% | outcome [2] | Potency [3] | outcome [4] inactive [at 17.4 µM] | Potency [5] | Potency [6] | Potency [7] | Potency [8] | Potency [9] | Potency [10] | Potency [11] | Potency [12] | Potency [13]

OC1COC(OCC2OC(OCCc3ccccc3)C(O)C(O)C2O)C(O)C1O (stereo not given)
inactive: outcome [1] | outcome [2] | Potency [3] | outcome [4] inactive [at 17.4 µM] | Potency [5] | Potency [6] | Potency [7] | Potency [8] | Potency [9] | Potency [10] | Potency [11] | Potency [12] | Potency [13]

c1ccc(Cc2ncc3c(n2)CCNCC3)cc1
inactive: max response [1] 0.381% | outcome [2] | Potency [3] | outcome [4] | Potency [5] | Potency [7] | Potency [8] | Potency [9] | Potency [10] | Potency [11] | Potency [12] | Potency [13]

C=CC1(C)CC2=CCC3C(C)(C(=O)O)CCCC3(C)C2CC1OC(C)=O (stereo not given)
inactive: max response [1] 0.0592% | outcome [2] | Potency [3] | outcome [4] | Potency [5] | Potency [7] | Potency [8] | Potency [9] | Potency [10] | Potency [11] | Potency [12] | Potency [13]

Cc1cc(N2CCCCC2)nc2ccccc12
inactive: outcome [1] | outcome [2] | Potency [3] | outcome [4] | Potency [5] | Potency [6] | Potency [7] | Potency [8] | Potency [9] | Potency [10] | Potency [12] | Potency [13]
